Laboratory results from PubChem BioAssay (Tox21).
Inconclusive results are not listed. Where a call stands in place of a potency, no number is given. Calls of active or inactive are those of the source. Unless noted, calls follow the shape of the dose curve; as a rule, active = well fitted curve in the direction sought with a large enough effect in the repeat runs; inconclusive = weak or mixed curves; inactive = no such curve, though single readings can be large; an effect the other way counts as inactive or inconclusive. Positions of bridges follow the written chain, without caps; N, C: chain ends. Non-standard residues stand in square brackets, D forms with d. Residues, ends and D or L forms follow the SMILES beside them. ξ: configuration not given here. *: point of attachment. d(aThr) = C[C@@H](O)[C@@H](N)C(=O)O; ξThr(3R) = C[C@@H](O)C(N)C(=O)O; X3 = CC[C@@H](C)CCCCC(=O)*; dDab = NCC[C@@H](N)C(=O)O

Columns and labels:
[1] = qHTS assay to test for compound auto fluorescence at 535 nm (green) in HEK293 cells (AID 720680)
[2] = qHTS assay to test for compound auto fluorescence at 460 nm (blue) in HEK293 cell free culture (AID 720681)
Procedure, shortened: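 Test compounds were pinned into cell-free culture medium (DMEM with 10% FBS) and fluorescence was read directly at Ex/Em 405/460 nm. Signals were expressed as fluorescence equivalents of triamterene, with DMSO vehicle as control.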

[3] = qHTS assay to test for compound auto fluorescence at 535 nm (green) in HEK293 cell free culture (AID 720682)
Procedure, shortened: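 DMEM + 10% FBS, cell-free; cpd or DMSO pinned in; Ex485/Em535 read; output as fluorescein-equivalent signal.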

[4] = qHTS assay to test for compound auto fluorescence at 590 nm (red) in HEK293 cell free culture (AID 720683)
Procedure, shortened: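 Tox21 10K library compounds were pinned into cell-free DMEM with 10% FBS and fluorescence was read at excitation 540 nm. Activity is expressed as Rose Bengal sodium equivalency.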

[5] = qHTS assay to test for compound auto fluorescence at 590 nm (red) in HepG2 cell free culture (AID 720684)
Procedure, shortened: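 Measured in medium alone (MEM containing 10% FBS) following pintool addition of compound; emission at 590 nm with 540 nm excitation, referenced to Rose Bengal sodium.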

[6] = qHTS assay to test for compound auto fluorescence at 460 nm (blue) in HepG2 cell free culture (AID 720685)
Procedure, shortened: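 Compound (23 nL) or DMSO pinned into cell-free MEM with 10% FBS; blue fluorescence read at 405/460 nm excitation/emission, expressed as auto-fluorescence equivalency to triamterene.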

[7] = qHTS assay to test for compound auto fluorescence at 535 nm (green) in HepG2 cell free culture (AID 720686)
[8] = qHTS assay to test for compound auto fluorescence at 460 nm (blue) in HepG2 cells (AID 720687)
Procedure, shortened: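 Cells (2,000/well in MEM with 10% FBS) attached overnight at 37 C, then were exposed to compound or DMSO for 1 hr at 37 C, 5% CO2. Fluorescence read at Ex/Em 405/460 nm, expressed as triamterene-equivalent signal.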

[9] = target: Glucocorticoid receptor (Homo sapiens) (UniProt P04150); test: qHTS assay to identify small molecule agonists of the glucocorticoid receptor (GR) signaling pathway (AID 720691; active = well fitted activation curve with a large enough effect in the signal ratio in the repeat runs, not every such curve was filed as active; the % refers to the signal ratio); conditions: GR-bla HeLa, beta-lactamase reporter ratio, 18 h; activation: at 62.4 µM (top of the series)
Sequence of Glucocorticoid receptor (Homo sapiens) (P04150 whole entry, looked up): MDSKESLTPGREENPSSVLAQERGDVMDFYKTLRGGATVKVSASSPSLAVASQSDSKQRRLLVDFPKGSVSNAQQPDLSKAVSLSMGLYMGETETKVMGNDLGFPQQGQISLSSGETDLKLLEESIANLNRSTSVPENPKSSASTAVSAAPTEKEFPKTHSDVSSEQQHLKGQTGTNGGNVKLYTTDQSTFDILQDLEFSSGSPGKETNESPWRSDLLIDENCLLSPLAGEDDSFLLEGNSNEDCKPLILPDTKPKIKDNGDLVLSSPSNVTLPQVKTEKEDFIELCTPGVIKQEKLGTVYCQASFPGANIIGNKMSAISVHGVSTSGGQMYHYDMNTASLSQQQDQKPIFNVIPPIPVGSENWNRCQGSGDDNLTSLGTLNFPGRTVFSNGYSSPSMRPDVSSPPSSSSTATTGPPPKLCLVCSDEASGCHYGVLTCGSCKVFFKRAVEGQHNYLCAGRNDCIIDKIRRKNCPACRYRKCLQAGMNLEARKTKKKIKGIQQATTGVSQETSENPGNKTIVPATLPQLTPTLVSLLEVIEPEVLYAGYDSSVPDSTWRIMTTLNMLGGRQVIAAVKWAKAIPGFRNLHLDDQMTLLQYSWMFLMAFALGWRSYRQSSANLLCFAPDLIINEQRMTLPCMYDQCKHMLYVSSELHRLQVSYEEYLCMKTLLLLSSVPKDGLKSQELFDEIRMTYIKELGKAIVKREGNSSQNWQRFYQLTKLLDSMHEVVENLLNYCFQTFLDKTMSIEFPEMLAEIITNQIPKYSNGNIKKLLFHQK
Procedure, shortened: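 Agonist mode in a HeLa line carrying a GRE-controlled beta-lactamase reporter. Compounds act for 18 h at 37 C before a 2 h room-temperature FRET substrate step and fluorescence reading.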

[10] = target: Glucocorticoid receptor (Homo sapiens) (UniProt P04150); test: qHTS assay to identify small molecule antagonists of the glucocorticoid receptor (GR) signaling pathway (AID 720692; active = well fitted inhibition curve with a large enough effect in the signal ratio in the repeat runs, not every such curve was filed as active; the % refers to the signal ratio)
Procedure, shortened: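 Cells plated, rested 4 h at 37 C/5% CO2; compounds in DMSO pin-transferred; dexamethasone added to 5 nM final; 18 h at 37 C; B/G FRET substrate added, 2 h room temperature; fluorescence measured.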

[11] = qHTS assay to identify small molecule antagonists of the glucocorticoid receptor (GR) signaling pathway - cell viability counter screen (AID 720693); also: nearly all actives have a fitted effect of over 55% in size
[12] = qHTS assay for identifying genotoxic compounds that show differential cytotoxicity against isogenic chicken DT40 cell lines with known DNA damage response pathways - wild type cell line (AID 743012); also: nearly all actives have a fitted effect of over 60% in size; also: potency is read from the fitted curve at half-maximal effect
Procedure, shortened: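 Cells (DT40 wild type, 300/well) are treated with DMSO-dissolved compounds after a ~0.5 h pre-incubation and kept 40 h at 37 C/5% CO2. Viability is then measured by CellTiter-Glo luminescence following 30 min at room temperature.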

[13] = qHTS assay for identifying genotoxic compounds that show differential cytotoxicity against isogenic chicken DT40 cell lines with known DNA damage response pathways - Rad54/Ku70 mutant cell line (AID 743015); also: nearly all actives have a fitted effect of over 60% in size; also: potency is read from the fitted curve at half-maximal effect
[14] = qHTS assay to identify small molecule antagonists of the androgen receptor (AR) signaling pathway - cell viability counter screen (AID 743033; also: nearly all actives have a fitted effect of over 45% in size)
[15] = qHTS assay to identify small molecule antagonists of the androgen receptor (AR) signaling pathway using the MDA cell line - cell viability counter screen (AID 743041; also: nearly all actives have a fitted effect of over 45% in size)
Procedure, shortened: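 Viability counter screen run alongside the AR antagonist reporter: cells seeded 5 h before compound, R1881 added, 16 h incubation at 37C without CO2, fluorescent CellTiter-Fluor signal quantified.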

[16] = qHTS assay for identifying genotoxic compounds that show differential cytotoxicity against isogenic chicken DT40 cell lines with known DNA damage response pathways - Rev3 mutant cell line (AID 743014); also: nearly all actives have a fitted effect of over 55% in size; also: potency is read from the fitted curve at half-maximal effect
[17] = target: Androgen receptor (Homo sapiens) (UniProt P10275); test: qHTS assay to identify small molecule antagonists of the androgen receptor (AR) signaling pathway (AID 743035; active = well fitted inhibition curve with a large enough effect in the signal ratio in the repeat runs, not every such curve was filed as active; the % refers to the signal ratio; also: potency is read from the fitted curve at half-maximal effect)
Sequence of Androgen receptor (Homo sapiens) (P10275 whole entry, looked up): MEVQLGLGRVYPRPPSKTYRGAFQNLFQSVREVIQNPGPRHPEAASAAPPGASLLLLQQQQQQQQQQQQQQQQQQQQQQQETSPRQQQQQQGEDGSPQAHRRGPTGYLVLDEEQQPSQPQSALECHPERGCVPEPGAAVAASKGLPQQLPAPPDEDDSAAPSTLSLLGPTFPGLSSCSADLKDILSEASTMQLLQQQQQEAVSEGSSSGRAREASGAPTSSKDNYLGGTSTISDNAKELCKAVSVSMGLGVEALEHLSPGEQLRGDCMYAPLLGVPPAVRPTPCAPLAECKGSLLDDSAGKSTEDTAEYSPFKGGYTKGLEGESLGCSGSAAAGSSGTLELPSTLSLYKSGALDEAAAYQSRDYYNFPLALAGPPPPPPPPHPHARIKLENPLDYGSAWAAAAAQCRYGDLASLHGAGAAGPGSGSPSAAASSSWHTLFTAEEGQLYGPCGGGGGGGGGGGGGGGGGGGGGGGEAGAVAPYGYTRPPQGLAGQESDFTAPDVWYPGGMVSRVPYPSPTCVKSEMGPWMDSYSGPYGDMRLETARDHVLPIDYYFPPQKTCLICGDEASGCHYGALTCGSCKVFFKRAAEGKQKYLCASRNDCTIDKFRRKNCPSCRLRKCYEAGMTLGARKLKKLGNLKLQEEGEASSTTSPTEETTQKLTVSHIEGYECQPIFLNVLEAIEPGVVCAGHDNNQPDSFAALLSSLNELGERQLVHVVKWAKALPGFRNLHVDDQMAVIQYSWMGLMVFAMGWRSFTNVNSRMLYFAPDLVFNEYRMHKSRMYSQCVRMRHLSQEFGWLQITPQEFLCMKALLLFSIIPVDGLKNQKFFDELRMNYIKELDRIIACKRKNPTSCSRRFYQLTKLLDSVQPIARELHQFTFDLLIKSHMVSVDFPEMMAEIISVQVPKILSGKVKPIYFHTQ
Procedure, shortened: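 Antagonism is scored as loss of R1881-driven beta-lactamase reporter expression in HEK293 cells carrying the reporter under a UAS element, after 16 h co-treatment at 37C and a 2 h room-temperature FRET substrate read.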

[18] = target: Androgen receptor (Homo sapiens) (UniProt P10275); test: qHTS assay to identify small molecule agonists of the androgen receptor (AR) signaling pathway (AID 743036; active = well fitted activation curve with a large enough effect in the signal ratio in the repeat runs, with a control signal flat, not every such curve was filed as active; the % refers to the signal ratio)
Procedure, shortened: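 Screening used 2,000 AR-bla HEK293 cells per well, treated 16 h at 37C with test compounds in DMSO alongside positive and DMSO-only controls; beta-lactamase activity was then read by LiveBLAzer B/G FRET fluorescence after 2 h at room temperature.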

[19] = target: Androgen receptor (Homo sapiens) (UniProt P10275); test: qHTS assay to identify small molecule agonists of the androgen receptor (AR) signaling pathway using the MDA cell line (AID 743040; also: nearly all actives have a fitted effect of over 20% in size)
Procedure, shortened: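 Luminescence from ONE-Glo, read after 30 min at room temperature, reflects MMTV-driven luciferase in MDA-kb2 cells (AR- and GR-responsive). Treatment lasted 16 h at 37C, 0% CO2.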

[20] = target: Androgen receptor (Homo sapiens) (UniProt P10275); test: qHTS assay to identify small molecule antagonists of the androgen receptor (AR) signaling pathway using the MDA cell line (AID 743042; also: nearly all actives have a fitted effect of over 55% in size)
Procedure, shortened: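 MDA-kb2 cells (human breast carcinoma, stably carrying an MMTV-luciferase reporter responsive to AR and GR) were plated at 3,000 cells/well and preincubated 5 hr at 37C, then given compound plus R1881 agonist for 16 h. ONE-Glo luminescence was read.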

SMILES | Potency [1] | Potency [2] | Potency [3] | Potency [4] | Potency [5] | outcome [6] | Potency [7] | outcome [8] | Potency [9] | Potency [10] | Potency [11] | Potency [12] | Potency [13] | Potency [14] | Potency [15] | Potency [16] | Potency [17] | Potency [18] | Potency [19] | Potency [20]
CC[C@@H](C)CCCCC(=O)N[C@H](CCN)C(=O)N[C@@H](C(=O)N[C@H](CCN)C(=O)N[C@@H]1CCNC(=O)C([C@@H](C)O)NC(=O)[C@@H](CCN)NC(=O)[C@@H](CCN)NC(=O)[C@@H](CC(C)C)NC(=O)[C@@H](Cc2ccccc2)NC(=O)[C@@H](CCN)NC1=O)[C@@H](C)O (stereo partly drawn) (X3-[dDab][d(aThr)][dDab][dDab][dDab][dF][dL][dDab][dDab][ξThr(3R)]; lactam 4-C) | inactive | inactive | inactive | inactive | inactive | inactive | inactive | inactive | inactive | inactive | inactive | inactive | inactive | inactive | inactive |  |  |  |  | 
CCCCCCCCCCCCCCCC(=O)OCC(COC(=O)CCCCCCCCCCCCCCC)OC(=O)CCCCCCCCCCCCCCC | inactive | inactive | inactive | inactive | inactive | inactive | inactive | inactive | inactive | inactive | inactive | inactive | inactive |  | inactive | inactive |  |  |  | 
C/C1=C2N=C(/C=C3N=C(/C(C)=C4\[N-][C@@](C)([C@@H]5N=C1[C@](C)(CCC(=O)NCC(C)OP(=O)(O)O[C@H]1[C@@H](O)[C@@H](n6cnc7cc(C)c(C)cc76)O[C@@H]1CO)[C@H]5CC(N)=O)[C@@](C)(CC(N)=O)[C@@H]4CCC(N)=O)[C@@](C)(CC(N)=O)[C@@H]\3CCC(N)=O)C(C)(C)[C@@H]/2CCC(N)=O.CC(=O)O.[Co] (some centres not stated) | inactive | inactive | inactive | inactive | inactive | inactive | inactive | inactive | inactive | inactive | inactive | inactive |  | inactive |  | inactive |  |  |  | 
CCOC(=O)C1=C[C@@H](OC(CC)CC)[C@H](NC(C)=O)[C@@H](N)C1 | inactive | inactive | inactive | inactive | inactive | inactive | inactive | inactive | inactive | inactive | inactive | inactive | inactive | inactive | inactive |  |  |  |  | 
CO[C@@H]1[C@@H](O[C@@H]2O[C@H](C)[C@@H](O[C@H]3C[C@@](C)(O)[C@@H](O)[C@H](C)O3)[C@H](N(C)C)[C@H]2O)[C@@H](CC=O)C[C@@H](C)[C@@H](O[C@@H]2CC[C@H](N(C)C)[C@@H](C)O2)/C=C/C=C/C[C@@H](C)OC(=O)C[C@H]1O | inactive | inactive | inactive | inactive | inactive | inactive | inactive | inactive | inactive | inactive | inactive | inactive |  | inactive | inactive |  |  |  |  | 
CCCCCCCCCCCCOCCCN | inactive | inactive | inactive | inactive | inactive | inactive | inactive | inactive | inactive | inactive | inactive | inactive | inactive | inactive | inactive |  | inactive | inactive | inactive | inactive
CCOC(=O)c1c[nH]c2cc(OCC(C)C)c(OCC(C)C)cc2c1=O | inactive | inactive | inactive | inactive | inactive | inactive | inactive | inactive | inactive | inactive | inactive | inactive | inactive | inactive | inactive |  |  | inactive | inactive | inactive
C=C[C@]1(C)C[C@@H](OC(=O)CSC(C)(C)CNC(=O)[C@H](N)C(C)C)[C@]2(C)[C@H](C)CC[C@]3(CCC(=O)[C@H]32)[C@@H](C)[C@@H]1O | inactive | inactive | inactive | inactive | inactive | inactive | inactive | inactive | inactive | inactive | inactive | 188 nM (active) | 376 nM (active) |  |  | 335 nM (active) | 23900 nM (active) |  | inactive | 
CC(=O)Oc1cccc(C(=O)O)c1OC(C)=O | inactive | inactive | inactive | inactive | inactive | inactive | inactive | inactive | inactive | inactive | inactive | inactive | inactive | inactive | inactive |  |  |  |  | 
O=C(O)c1cccc(/C=C2/C[C@@H]3[C@@H](/C=C/[C@@H](O)C4CCCCC4)[C@H](O)C[C@@H]3O2)c1 | inactive | inactive | inactive | inactive | inactive | inactive | inactive | inactive | inactive | inactive | inactive | inactive | inactive |  | inactive | inactive | inactive |  | inactive | inactive
O=C(NCCNCC(O)COc1ccc(O)cc1)N1CCOCC1 (configuration not stated) | inactive | inactive | inactive | inactive | inactive | inactive | inactive | inactive | inactive | inactive | inactive | inactive | inactive | inactive | inactive |  |  |  |  | 
COc1ccc(C2(C#N)CCC(C(=O)O)CC2)cc1OC1CCCC1 (configuration not stated) | inactive | inactive | inactive | inactive | inactive | inactive | inactive | inactive | inactive | inactive | inactive | inactive | inactive |  | inactive | inactive |  |  |  | 
NNc1nnc(Cc2ccncc2)c2ccccc12 | inactive | inactive | inactive | inactive | inactive | inactive | inactive | inactive | inactive | inactive | inactive | inactive |  | inactive | inactive | inactive | inactive |  | inactive | inactive
CCC(=O)O[C@@H]1CC(=O)O[C@H](C)C/C=C/C=C/[C@H](O)[C@H](C)C[C@H](CC=O)[C@H](O[C@@H]2O[C@H](C)[C@@H](O[C@H]3C[C@@](C)(O)[C@@H](OC(=O)CC)[C@H](C)O3)[C@H](N(C)C)[C@H]2O)[C@H]1OC | inactive | inactive | inactive | inactive | inactive | inactive | inactive | inactive | inactive | inactive | inactive | inactive |  | inactive | inactive | inactive |  |  |  | 
